Assay results published in PMC9911399, “Two distinct binding modes provide the RNA-binding protein RbFox with extraordinary sequence specificity”.
Numbering of substitutions follows the chain as printed; changes in the protein carry UniProt numbers. Whole data set: some 16,000 sequences, median “ka relative to ugcaugu” near 0.096, cut for the highest 2% near 0.35. The list comes from a sample in which the highest values are over-represented; it also holds similar and randomly drawn sequences.

T1: RBFOX1 RRM RbFoxmut (Fox-RRM*) (Homo sapiens, UniProt Q9NWB1 109-208, R118D;E147R;N151S;E152T)
T1 sequence: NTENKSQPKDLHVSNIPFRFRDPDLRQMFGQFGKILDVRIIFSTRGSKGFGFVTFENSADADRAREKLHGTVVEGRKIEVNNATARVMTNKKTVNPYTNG

B1: GGAACGU (DNA:RNA)
RNA: GGGAGACCGGAAUUCAGAUUGUCCGGAACGUUUAAAUCCCGUCGUAGCCACCA
DNA 1: CAATCTGAATTCCGGTCTCCC
DNA 2: TGGTGGCTACGACGGGATT
B2: UGGACGU (DNA:RNA)
RNA: B1 RNA with G25U, A27G
DNA 1: CAATCTGAATTCCGGTCTCCC
DNA 2: TGGTGGCTACGACGGGATT
B3: GAACGUU (DNA:RNA)
RNA: B1 RNA with G26A, A28C, C29G, G30U
DNA 1: CAATCTGAATTCCGGTCTCCC
DNA 2: TGGTGGCTACGACGGGATT
B4: CGCUCCU (DNA:RNA)
RNA: B1 RNA with G25C, A27C, A28U, G30C
DNA 1: CAATCTGAATTCCGGTCTCCC
DNA 2: TGGTGGCTACGACGGGATT
B5: GGAGGUA (DNA:RNA)
RNA: B1 RNA with A28G, C29G, G30U, U31A
DNA 1: CAATCTGAATTCCGGTCTCCC
DNA 2: TGGTGGCTACGACGGGATT
B6: GGCCGUU (DNA:RNA)
RNA: B1 RNA with A27C, A28C, C29G, G30U
DNA 1: CAATCTGAATTCCGGTCTCCC
DNA 2: TGGTGGCTACGACGGGATT
B7: GUUUUCU (DNA:RNA)
RNA: B1 RNA with G26U, A27U, A28U, C29U, G30C
DNA 1: CAATCTGAATTCCGGTCTCCC
DNA 2: TGGTGGCTACGACGGGATT
B8: AGAACGU (DNA:RNA)
RNA: B1 RNA with G25A
DNA 1: CAATCTGAATTCCGGTCTCCC
DNA 2: TGGTGGCTACGACGGGATT
B9: AGGAACG (DNA:RNA)
RNA: B1 RNA with G25A, A27G, C29A, G30C, U31G
DNA 1: CAATCTGAATTCCGGTCTCCC
DNA 2: TGGTGGCTACGACGGGATT
B10: GAGAACG (DNA:RNA)
RNA: B1 RNA with G26A, A27G, C29A, G30C, U31G
DNA 1: CAATCTGAATTCCGGTCTCCC
DNA 2: TGGTGGCTACGACGGGATT
B11: GAACGUG (DNA:RNA)
RNA: B1 RNA with G26A, A28C, C29G, G30U, U31G
DNA 1: CAATCTGAATTCCGGTCTCCC
DNA 2: TGGTGGCTACGACGGGATT
B12: UGAACGU (DNA:RNA)
RNA: B1 RNA with G25U
DNA 1: CAATCTGAATTCCGGTCTCCC
DNA 2: TGGTGGCTACGACGGGATT
B13: GGGAACG (DNA:RNA)
RNA: B1 RNA with A27G, C29A, G30C, U31G
DNA 1: CAATCTGAATTCCGGTCTCCC
DNA 2: TGGTGGCTACGACGGGATT
B14: GUGAACG (DNA:RNA)
RNA: B1 RNA with G26U, A27G, C29A, G30C, U31G
DNA 1: CAATCTGAATTCCGGTCTCCC
DNA 2: TGGTGGCTACGACGGGATT
B15: CAGAACG (DNA:RNA)
RNA: B1 RNA with G25C, G26A, A27G, C29A, G30C, U31G
DNA 1: CAATCTGAATTCCGGTCTCCC
DNA 2: TGGTGGCTACGACGGGATT
B16: AGGACCG (DNA:RNA)
RNA: B1 RNA with G25A, A27G, G30C, U31G
DNA 1: CAATCTGAATTCCGGTCTCCC
DNA 2: TGGTGGCTACGACGGGATT
B17: UGGACAG (DNA:RNA)
RNA: B1 RNA with G25U, A27G, G30A, U31G
DNA 1: CAATCTGAATTCCGGTCTCCC
DNA 2: TGGTGGCTACGACGGGATT
B18: CCUUCUU (DNA:RNA)
RNA: B1 RNA with G25C, G26C, A27U, A28U, G30U
DNA 1: CAATCTGAATTCCGGTCTCCC
DNA 2: TGGTGGCTACGACGGGATT
B19: UCGGAUG (DNA:RNA)
RNA: GGGAGACCGGAAUUCAGAUUGUCCUCGGAUGUUAAAUCCCGUCGUAGCCACCA
DNA 1: CAATCTGAATTCCGGTCTCCC
DNA 2: TGGTGGCTACGACGGGATT
B20: GAAGCGU (DNA:RNA)
RNA: B1 RNA with G26A, A28G
DNA 1: CAATCTGAATTCCGGTCTCCC
DNA 2: TGGTGGCTACGACGGGATT
B21: GCAUAGU (DNA:RNA)
RNA: B1 RNA with G26C, A28U, C29A
DNA 1: CAATCTGAATTCCGGTCTCCC
DNA 2: TGGTGGCTACGACGGGATT
B22: GCCAUGU (DNA:RNA)
RNA: B1 RNA with G26C, A27C, C29U
DNA 1: CAATCTGAATTCCGGTCTCCC
DNA 2: TGGTGGCTACGACGGGATT
B23: GUUUUUU (DNA:RNA)
RNA: B1 RNA with G26U, A27U, A28U, C29U, G30U
DNA 1: CAATCTGAATTCCGGTCTCCC
DNA 2: TGGTGGCTACGACGGGATT
B24: CGCAUUG (DNA:RNA)
RNA: B1 RNA with G25C, A27C, C29U, G30U, U31G
DNA 1: CAATCTGAATTCCGGTCTCCC
DNA 2: TGGTGGCTACGACGGGATT
B25: CGCAUGU (DNA:RNA)
RNA: B1 RNA with G25C, A27C, C29U
DNA 1: CAATCTGAATTCCGGTCTCCC
DNA 2: TGGTGGCTACGACGGGATT
B26: CCCCGCA (DNA:RNA)
RNA: B19 RNA with U25C, G27C, G28C, A29G, U30C, G31A
DNA 1: CAATCTGAATTCCGGTCTCCC
DNA 2: TGGTGGCTACGACGGGATT
B27: CCGCAUG (DNA:RNA)
RNA: B19 RNA with U25C, G28C
DNA 1: CAATCTGAATTCCGGTCTCCC
DNA 2: TGGTGGCTACGACGGGATT
B28: GCAUGUU (DNA:RNA)
RNA: B1 RNA with G26C, A28U, C29G, G30U
DNA 1: CAATCTGAATTCCGGTCTCCC
DNA 2: TGGTGGCTACGACGGGATT
B29: GCAAUGU (DNA:RNA)
RNA: B1 RNA with G26C, C29U
DNA 1: CAATCTGAATTCCGGTCTCCC
DNA 2: TGGTGGCTACGACGGGATT
B30: UACUGCC (DNA:RNA)
RNA: B19 RNA with C26A, G27C, G28U, A29G, U30C, G31C
DNA 1: CAATCTGAATTCCGGTCTCCC
DNA 2: TGGTGGCTACGACGGGATT
B31: CCGGCAC (DNA:RNA)
RNA: B19 RNA with U25C, A29C, U30A, G31C
DNA 1: CAATCTGAATTCCGGTCTCCC
DNA 2: TGGTGGCTACGACGGGATT

Each binder was assayed against T1, RBFOX1 RRM RbFoxmut (Fox-RRM*) (assay: EMSA; HiTS-Eq, 1 nM pool, 10 min; buffer printed only for the single-RNA assays: 10 mM Tris pH 7.5, 150 mM NaCl, 3.4 mM EDTA, 0.001% NP-40, 30 C). Conditions: tags: His6 N-terminal (pET28a); label: 5' 32P.
Method in brief: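 Purified wild-type or mutant RbFox RRM at increasing concentrations was equilibrated with 1 nM of 5′-radiolabelled RNA carrying 7 randomized nucleotides for 10 min in 50 µL. Unbound RNA was separated by 8% native PAGE and sequenced. Relative association constants came from read-count changes of each RNA species compared with the control reaction, normalised to the cognate motif.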

Binder	binding signal
B1	0.415 KA relative to UGCAUGU
B2	0.147 KA relative to UGCAUGU
B3	0.199 KA relative to UGCAUGU
B4	0.0521 KA relative to UGCAUGU
B5	0.121 KA relative to UGCAUGU
B6	0.0754 KA relative to UGCAUGU
B7	0.0724 KA relative to UGCAUGU
B8	0.149 KA relative to UGCAUGU
B9	0.576 KA relative to UGCAUGU
B10	0.347 KA relative to UGCAUGU
B11	0.226 KA relative to UGCAUGU
B12	0.242 KA relative to UGCAUGU
B13	0.472 KA relative to UGCAUGU
B14	0.538 KA relative to UGCAUGU
B15	0.168 KA relative to UGCAUGU
B16	0.183 KA relative to UGCAUGU

Binder	binding signal
B17	0.0526 KA relative to UGCAUGU
B18	0.0561 KA relative to UGCAUGU
B19	0.119 KA relative to UGCAUGU
B20	0.0921 KA relative to UGCAUGU
B21	0.192 KA relative to UGCAUGU
B22	0.188 KA relative to UGCAUGU
B23	0.0932 KA relative to UGCAUGU
B24	0.179 KA relative to UGCAUGU
B25	1.08 KA relative to UGCAUGU
B26	0.118 KA relative to UGCAUGU
B27	1.13 KA relative to UGCAUGU
B28	0.776 KA relative to UGCAUGU
B29	0.12 KA relative to UGCAUGU
B30	0.217 KA relative to UGCAUGU
B31	0.0571 KA relative to UGCAUGU
